About 9,900 (2.8%) of roughly 350,000 compounds were called active. Another 15% or so got no clear call; they are omitted. The call rests on the fitted dose curve; in most records, active means well fitted activation curve with a large enough effect; inconclusive means small, poorly fitted or top-dose-only effect; inactive means no such curve, though single readings can be large or run the other way. The entries come from a sample that favours actives as a whole.
Potency means the concentration at half of the fitted maximal effect.

This assay is described as follows: A quantitative high throughput screen for small molecules that induce DNA re-replication in MCF 10a normal breast cells. Further: nearly all actives have a fitted effect of over 50% in size. On activity, positive = re-replication: % of control where 0% means no effect. The note with it: MCF 10A DNA re-replication, Hoechst nuclear intensity, 48 h; series mostly up to 46.1 µM; activity, positive = re-replication: at the top concentration.
Take `COc1ccc(CC(=O)NCC(=O)N/N=C/c2cc(Br)ccc2OC)cc1`: the “activity, positive = re-replication” value is 11% (inactive).

In the case of `CC(=O)c1c(N2CCN(c3ccc(F)cc3)CC2)nc(=S)n(-c2ccccc2)c1C`, the “activity, positive = re-replication” value is 42.3% (inactive). On the same count and under the same terms, the result for `CCC1=Nc2cc(C(=O)NCCN3CCCC3)ccc2Sc2ccc(C)cc21` reads 17% (inactive). Still for that read-out and setting: the result for `CC(=O)c1ccc(NC(=O)C(C)OC(=O)c2ccc(NS(=O)(=O)c3ccc4[nH]c(=O)[nH]c4c3)cc2)cc1` (stereo unspecified) reads -2.03% (inactive).

Take `COc1ccc(CNC(=O)COc2ccccc2C(=O)c2cnn(-c3ccccc3)c2)cc1OC`: the Potency is 13 µM (active).

Consider `CCCn1c(=NC(C)=O)c(C(=O)OCC)cc2c(=O)n3ccccc3nc21`, for which the “activity, positive = re-replication” value was -5.83% (inactive). In the case of `Nc1cc2c(cc1Br)-c1ccc(F)cc1C2=O`, the “activity, positive = re-replication” value was 4.09% (inactive).

For the molecule `C/C(=N/OC(=O)c1c(-c2c(F)cccc2Cl)noc1C)c1cnccn1`, the “activity, positive = re-replication” value was -1.23% (inactive). Consider `COc1ccc(NC(=O)CN(C)CC(=O)Nc2cccc(C(F)(F)F)c2)cc1`, for which the “activity, positive = re-replication” value was 0.322% (inactive). Consider `CCOc1ccc(N2C(=O)CC(N(CCc3ccc(OC)c(OC)c3)C(=S)Nc3ccccc3)C2=O)cc1` (stereo unspecified), for which the Potency was 23.1 µM (active).

On to `CC(=NNC(=O)c1ccncc1)c1ccc(Cl)c(Cl)c1`, for which the “activity, positive = re-replication” value is -0.649% (inactive). Same read-out and setting: the result for `Cc1ccc(SCc2c(C(=O)N/N=C/C3CC=CCC3)nnn2-c2nonc2N)cc1` (stereo unspecified) reads -2.37% (inactive). In the case of `COc1cccc(NC(=O)[C@H](Cc2c[nH]c3ccccc23)NC(=O)[C@@H]2Cc3ccccc3CN2)c1`, the Potency is 18.4 µM (active). For `O=C(COC(=O)c1ccc(O)cc1O)c1ccc2c(c1)OCCO2`, the “activity, positive = re-replication” value was -0.272% (inactive). The same measure, in the same setting: under `CC(C)(C)OC(=O)C[C@@H]1C/C=C\C[C@H](CC(=O)N[C@@H](CO)Cc2ccccc2)C(=O)N[C@H](Cc2ccccc2)COC1=O` stands 2.81% (inactive); under `CC(=O)c1c(N2CCOCC2)nc(=S)n(Cc2ccccc2)c1C`, -6.16% (inactive). As to `CC(Oc1ccc2c(-c3ccccc3)cc(=O)oc2c1)C(=O)NC(Cc1c[nH]c2ccccc12)C(=O)O` (stereo unspecified), the “activity, positive = re-replication” value is -19.5% (inactive). The same measure, in the same setting: under `C[C@H](O)[C@@H]1C(=O)N2CCc3ccc(N4CCOCC4)cc3[C@@H]2C[C@@H]1N(C)C(=O)C(C)(C)C` stands -15.5% (inactive).

Turning to `CCOc1cc(CN2CCCC(CO)(Cc3ccc(F)cc3F)C2)ccc1OC` (stereo unspecified), the Potency is 3.66 µM (active). For the molecule `CC(OC(=O)c1ccc([N+](=O)[O-])cc1)C(=O)NCC1CCCCC1` (stereo unspecified), the “activity, positive = re-replication” value is -0.0529% (inactive). Still for that read-out and setting: the result for `CCN(c1ccccc1)S(=O)(=O)c1cc(C(=O)NCc2ccccn2)ccc1C` reads 3.72% (inactive). As for `CC(C)(CNC(=O)c1ccc(Cl)c(S(=O)(=O)N2CCc3ccccc3C2)c1)N1CCOCC1`, the Potency is 5.8 µM (active). Take `CC(=O)OCC1(O)CC23CCC4c5ccoc5CCC4(C)C2CCC1C3` (stereo unspecified): the “activity, positive = re-replication” value is 4.61% (inactive). For `COc1ccc(Cl)cc1NC(=O)C1CC(=O)N(c2ccc(F)cc2)C1` (stereo unspecified), the “activity, positive = re-replication” value is -12.6% (inactive). The same measure, in the same setting: under `CCc1ccc(C(=O)C(C)OC(=O)CN2C(=O)NC3(CCCC3)C2=O)cc1` (stereo unspecified) stands 5.71% (inactive); under `Cc1ccc(C(=O)OCC(=O)NCc2cc(C)c(O)c(C)c2)cc1S(=O)(=O)N1CCCCC1`, -4.83% (inactive). As for `CC(=O)Nc1ccc(NC(=O)C(NS(=O)(=O)c2ccc3c(c2)OCCO3)C(C)C)cc1` (stereo unspecified), the “activity, positive = re-replication” value is -0.353% (inactive). The same measure, in the same setting: under `COc1cccc(NC(=O)CN(C)C(=O)CSC(=S)N2CCCC2)c1` stands 1.18% (inactive); under `Nc1ccc2c(c1)C(=Cc1cccnc1)c1ccccc1-2`, 7.21% (inactive). The same measure, in the same setting: the result for `COc1ccc(CCNC(=O)Cc2ccc(C)cc2)cc1OC` reads 3% (inactive); that for `O=C(Nc1nnc(-c2ccccc2)o1)c1cccc(S(=O)(=O)N2CCOCC2)c1`, 3.72% (inactive); that for `O=C1CN(C(=O)COC(=O)/C=C/c2ccc(F)cc2)c2ccccc2N1`, -0.315% (inactive). For `Cc1cc(N2CCN(c3ccccc3)CC2)nc(N2CCOCC2)n1`, the “activity, positive = re-replication” value was 11.3% (inactive). Same read-out and setting: the result for `Cc1nnc(NC(=O)/C=C/c2ccco2)s1` reads 4.48% (inactive); that for `COc1cccc(/C=N/Nc2cc(C)nc(-c3ccccc3O)n2)c1O`, 4.07% (inactive).

For the molecule `O=C(NCC1CCCCC1)NCC1CCCCC1`, the “activity, positive = re-replication” value is -1.83% (inactive). Regarding `COC(=O)c1c(NC(=O)c2cccs2)sc2c1CCCC2`, the “activity, positive = re-replication” value is 6.88% (inactive). `Cc1ccc(S(=O)(=O)N/N=C\c2cc3c(cc2[N+](=O)[O-])OCO3)cc1`: the Potency is 23.1 µM (active). Turning to `O=C(OCC(=O)N1CCCCC1)c1ccc(OC(F)(F)F)cc1`, the “activity, positive = re-replication” value is 1.12% (inactive). The same measure, in the same setting: under `COc1ccc2cc(S(=O)(=O)Nc3ccccn3)ccc2c1` stands -0.735% (inactive); under `CN(CC(=O)Nc1ccc(Cl)c(C(F)(F)F)c1)C(=O)CCC(=O)c1ccccc1`, 9.45% (inactive). As for `CCc1ccc(C(=O)OCC(=O)Nc2cccc(S(=O)(=O)NC3=NCCCCC3)c2)cc1`, the “activity, positive = re-replication” value is -9.03% (inactive). As to `COc1cc2c(-c3ccc4c(c3)OCO4)c(-c3ccsc3)oc(=O)c2cc1OC`, the “activity, positive = re-replication” value is 24.8% (inactive). Turning to `CC1CCN(C(=S)c2cccc([N+](=O)[O-])c2)CC1`, the “activity, positive = re-replication” value is -2.27% (inactive). The same measure, in the same setting: under `COc1ccc(C2=NN(C(=O)CCC(=O)O)C(c3cccs3)C2)cc1OC` (stereo unspecified) stands -6.26% (inactive); under `Cc1ccc(NC(=O)CCNC(=O)c2ccc([N+](=O)[O-])cc2)cc1S(=O)(=O)N1CCOCC1`, 13.8% (inactive).

For the molecule `Cc1cc(N2C(=O)C(O)=C(C(=O)c3ccc(C)o3)C2c2ccc(OCc3ccccc3)cc2)no1` (stereo unspecified), the Potency is 20.6 µM (active). Regarding `O=C(CSc1cccc[n+]1[O-])c1ccc(-c2ccccc2)cc1`, the Potency was 8.2 µM (active).

For `Cc1ccccc1C(=O)Nc1ccccc1NC(=O)c1ccccc1C`, the “activity, positive = re-replication” value was 6.72% (inactive).

As for `O=C(CSc1ncnc2sccc12)N1CCN(C(=O)c2cccs2)CC1`, the “activity, positive = re-replication” value is 7.41% (inactive). The same measure, in the same setting: under `Cc1ccc(Br)c(NS(=O)(=O)c2cccc(C(=O)N3CCNC(=O)C3)c2)c1` stands -1.92% (inactive). On to `C[C@@H]1CN([C@@H](C)CO)C(=O)c2cccc(NS(=O)(=O)c3ccc(F)cc3)c2O[C@H]1CN(C)C(=O)NC1CCCCC1`, for which the “activity, positive = re-replication” value is 2.38% (inactive). Same read-out and setting: under `Cc1ccnc(NC(=O)c2ccco2)n1` stands 6.36% (inactive). As to `CC(C)[C@@H](C(=O)OCC(=O)c1ccc2c(c1)NC(=O)CO2)N1C(=O)c2ccccc2C1=O`, the “activity, positive = re-replication” value was 14.5% (inactive). On to `Cc1ccc(CSc2nc(-c3ccccc3)c(C#N)c(=O)[nH]2)cc1`, for which the “activity, positive = re-replication” value is 63.4% (inactive).

Regarding `CC(=O)N1CCc2c(sc(NC(=O)CCS(=O)(=O)c3ccc(C)cc3)c2C(N)=O)C1`, the Potency is 3.26 µM (active). Regarding `COc1cc(/C=C/C(=O)OCC(=O)NC2CC2)cc(OC)c1OC`, the “activity, positive = re-replication” value is -2.1% (inactive). For the molecule `COc1cc(C=O)c(Br)cc1OCC(=O)NCc1ccccc1`, the “activity, positive = re-replication” value was -2.65% (inactive). On the same count and under the same terms, under `CCOc1ncccc1C(=O)OCC(=O)Nc1cccc(S(=O)(=O)N2CCCCCC2)c1` stands 16.2% (inactive); under `CCOC(=O)C1CCCN(C(=O)C2CCN(S(=O)(=O)c3ccc(Cl)c(C(F)(F)F)c3)CC2)C1` (stereo unspecified), 4.77% (inactive). `CC(=O)Nc1ccc(NC(=O)CCCNC(=O)c2ccc(Cl)cc2)cc1`: the “activity, positive = re-replication” value was 4.76% (inactive).
